Test results as given in the supplement of paper PMC11732987, “Enantioselective OTUD7B fragment discovery through chemoproteomics screening and high-throughput optimisation” (Communications Chemistry, 2025).

Columns and labels:
Assay in all cases: log2 ratio of Biotin-Ahx-Ub-VS probe labelling (fragment/DMSO); higher = less target engagement (more negative = stronger competition), active = hit call of the paper (q ≤ 0.05, log2 ratio ≤ -1)
Conditions in all cases: compound concentration: 200 uM; treatment time: 3 h
ALG13 = molecular target: T1, ALG13 (UniProt Q9NP73)
T1 sequence (whole entry): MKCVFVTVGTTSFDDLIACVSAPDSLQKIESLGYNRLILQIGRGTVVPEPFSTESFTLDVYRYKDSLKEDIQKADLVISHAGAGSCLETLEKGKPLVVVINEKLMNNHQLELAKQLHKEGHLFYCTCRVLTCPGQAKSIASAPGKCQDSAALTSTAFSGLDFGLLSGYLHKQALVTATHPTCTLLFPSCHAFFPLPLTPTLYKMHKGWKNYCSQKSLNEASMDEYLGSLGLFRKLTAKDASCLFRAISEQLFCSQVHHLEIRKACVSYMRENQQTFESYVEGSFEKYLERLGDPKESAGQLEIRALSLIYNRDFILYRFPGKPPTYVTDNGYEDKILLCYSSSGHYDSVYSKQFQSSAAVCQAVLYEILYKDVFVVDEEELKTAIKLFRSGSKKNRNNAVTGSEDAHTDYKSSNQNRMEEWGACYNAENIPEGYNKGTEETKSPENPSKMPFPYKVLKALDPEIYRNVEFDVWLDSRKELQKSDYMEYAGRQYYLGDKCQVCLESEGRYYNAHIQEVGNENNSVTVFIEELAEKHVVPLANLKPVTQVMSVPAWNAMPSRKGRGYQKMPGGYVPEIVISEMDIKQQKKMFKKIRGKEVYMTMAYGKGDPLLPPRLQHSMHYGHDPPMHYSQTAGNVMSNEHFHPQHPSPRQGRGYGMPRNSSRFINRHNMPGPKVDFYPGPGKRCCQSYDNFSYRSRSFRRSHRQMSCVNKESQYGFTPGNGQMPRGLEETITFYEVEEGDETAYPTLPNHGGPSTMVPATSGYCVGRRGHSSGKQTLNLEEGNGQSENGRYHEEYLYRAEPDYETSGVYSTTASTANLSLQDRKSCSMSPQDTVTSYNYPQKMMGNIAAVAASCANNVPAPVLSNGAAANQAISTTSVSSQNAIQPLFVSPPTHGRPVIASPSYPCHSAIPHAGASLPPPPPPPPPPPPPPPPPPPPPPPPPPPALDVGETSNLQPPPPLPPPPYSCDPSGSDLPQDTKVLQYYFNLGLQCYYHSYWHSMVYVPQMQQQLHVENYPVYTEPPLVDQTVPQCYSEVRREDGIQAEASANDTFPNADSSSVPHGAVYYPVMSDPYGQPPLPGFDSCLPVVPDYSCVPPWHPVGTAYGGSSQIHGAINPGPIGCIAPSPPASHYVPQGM
In short: (§1)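 Lysate from HEK293T cells, 495 µg per sample in Tris/CHAPS/IGEPAL buffer with protease inhibitors, was treated for 3 h in triplicate with fragment at 200 µM or vehicle. Biotin-Ahx-Ub-VS was next added at 0.5 µM final for 1 h. The labelled DUBs were enriched with NeutrAvidin, digested with LysC and trypsin, and run by diaPASEF LC-MS/MS, with values given as average log2 fragment/vehicle ratios by unpaired t-test on global-median-normalised Spectronaut quantities of proteins with ≥2 unique peptides.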

ATXN3 = ATXN3 (UniProt P54252)
Chain of ATXN3 (P54252 whole entry): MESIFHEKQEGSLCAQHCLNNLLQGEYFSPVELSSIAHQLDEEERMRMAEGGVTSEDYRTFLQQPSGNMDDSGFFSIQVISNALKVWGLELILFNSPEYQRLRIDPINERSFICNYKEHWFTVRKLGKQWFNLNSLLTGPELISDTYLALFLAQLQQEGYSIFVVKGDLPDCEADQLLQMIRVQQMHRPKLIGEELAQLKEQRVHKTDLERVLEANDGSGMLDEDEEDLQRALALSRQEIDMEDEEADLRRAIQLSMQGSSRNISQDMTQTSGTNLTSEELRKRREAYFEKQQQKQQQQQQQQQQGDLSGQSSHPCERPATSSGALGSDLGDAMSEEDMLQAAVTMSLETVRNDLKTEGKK
In short: as §1

BAP1 = molecular target: T2, BAP1 (UniProt Q92560)
T2 sequence (whole entry): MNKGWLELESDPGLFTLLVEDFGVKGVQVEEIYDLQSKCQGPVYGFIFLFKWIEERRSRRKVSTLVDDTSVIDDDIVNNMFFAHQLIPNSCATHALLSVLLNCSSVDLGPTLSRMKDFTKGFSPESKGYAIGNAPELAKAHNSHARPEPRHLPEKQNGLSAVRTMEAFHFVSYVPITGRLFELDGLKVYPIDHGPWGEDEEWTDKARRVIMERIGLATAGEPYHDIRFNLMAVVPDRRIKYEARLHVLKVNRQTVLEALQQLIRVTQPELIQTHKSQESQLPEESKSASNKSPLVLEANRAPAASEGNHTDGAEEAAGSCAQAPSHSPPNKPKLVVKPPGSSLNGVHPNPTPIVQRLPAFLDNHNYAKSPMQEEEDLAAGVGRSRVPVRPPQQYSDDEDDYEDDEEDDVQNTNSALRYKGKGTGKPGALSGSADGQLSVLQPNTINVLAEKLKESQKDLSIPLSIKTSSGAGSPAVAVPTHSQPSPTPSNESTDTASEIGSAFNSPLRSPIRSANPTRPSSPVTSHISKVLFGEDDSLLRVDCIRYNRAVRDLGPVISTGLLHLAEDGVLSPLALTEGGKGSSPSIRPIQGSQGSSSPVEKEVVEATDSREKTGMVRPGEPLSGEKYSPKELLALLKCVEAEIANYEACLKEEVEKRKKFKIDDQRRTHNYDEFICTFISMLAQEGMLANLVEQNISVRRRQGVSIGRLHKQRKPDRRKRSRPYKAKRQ
In short: as §1

EIF3F = EIF3F (UniProt O00303)
Chain of EIF3F (O00303 whole entry): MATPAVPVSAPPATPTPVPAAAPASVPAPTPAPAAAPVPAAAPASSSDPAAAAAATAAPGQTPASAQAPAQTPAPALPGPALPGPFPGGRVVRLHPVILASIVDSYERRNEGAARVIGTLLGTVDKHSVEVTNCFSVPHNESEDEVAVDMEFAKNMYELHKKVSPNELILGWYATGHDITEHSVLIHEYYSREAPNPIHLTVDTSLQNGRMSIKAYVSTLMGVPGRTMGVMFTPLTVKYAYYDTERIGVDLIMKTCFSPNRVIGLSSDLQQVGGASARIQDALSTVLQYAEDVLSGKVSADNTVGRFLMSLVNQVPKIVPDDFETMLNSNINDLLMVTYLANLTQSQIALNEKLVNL
In short: as §1

EIF3H = EIF3H (UniProt O15372)
Chain of EIF3H (O15372 whole entry): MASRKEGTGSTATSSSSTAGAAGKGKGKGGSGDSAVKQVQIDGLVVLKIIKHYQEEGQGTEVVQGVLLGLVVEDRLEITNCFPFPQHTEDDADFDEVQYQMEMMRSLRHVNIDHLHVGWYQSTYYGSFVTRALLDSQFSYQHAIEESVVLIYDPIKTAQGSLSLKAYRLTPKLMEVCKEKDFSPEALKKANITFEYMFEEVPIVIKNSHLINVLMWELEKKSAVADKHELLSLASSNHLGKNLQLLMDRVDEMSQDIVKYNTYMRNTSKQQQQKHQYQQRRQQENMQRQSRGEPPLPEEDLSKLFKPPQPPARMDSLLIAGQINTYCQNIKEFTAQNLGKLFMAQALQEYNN
In short: as §1

FAM105A = molecular target: T3, FAM105A (UniProt Q9NUU6)
T3 sequence (whole entry): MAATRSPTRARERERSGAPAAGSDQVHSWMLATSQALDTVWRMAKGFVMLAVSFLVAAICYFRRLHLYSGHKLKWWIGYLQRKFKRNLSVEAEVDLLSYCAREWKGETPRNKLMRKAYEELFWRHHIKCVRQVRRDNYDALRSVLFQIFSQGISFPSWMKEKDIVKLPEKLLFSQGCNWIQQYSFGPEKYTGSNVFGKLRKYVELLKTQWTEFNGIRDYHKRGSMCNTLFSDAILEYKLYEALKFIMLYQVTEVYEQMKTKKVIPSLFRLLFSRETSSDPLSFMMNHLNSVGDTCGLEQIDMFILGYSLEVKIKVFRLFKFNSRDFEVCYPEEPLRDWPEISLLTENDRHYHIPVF
In short: as §1

OTUB1 = OTUB1 (UniProt Q96FW1)
Chain of OTUB1 (Q96FW1 whole entry): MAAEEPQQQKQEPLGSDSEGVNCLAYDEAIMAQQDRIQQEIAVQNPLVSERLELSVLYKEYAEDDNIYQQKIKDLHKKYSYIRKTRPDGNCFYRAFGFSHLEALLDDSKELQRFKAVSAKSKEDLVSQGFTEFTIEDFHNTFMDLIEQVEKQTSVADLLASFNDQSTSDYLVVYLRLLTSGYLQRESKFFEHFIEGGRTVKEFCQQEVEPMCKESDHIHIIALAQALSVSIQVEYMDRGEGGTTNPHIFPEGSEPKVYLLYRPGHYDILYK
In short: as §1

OTUD4 = molecular target: T4, OTUD4 (UniProt Q01804)
T4 sequence (whole entry): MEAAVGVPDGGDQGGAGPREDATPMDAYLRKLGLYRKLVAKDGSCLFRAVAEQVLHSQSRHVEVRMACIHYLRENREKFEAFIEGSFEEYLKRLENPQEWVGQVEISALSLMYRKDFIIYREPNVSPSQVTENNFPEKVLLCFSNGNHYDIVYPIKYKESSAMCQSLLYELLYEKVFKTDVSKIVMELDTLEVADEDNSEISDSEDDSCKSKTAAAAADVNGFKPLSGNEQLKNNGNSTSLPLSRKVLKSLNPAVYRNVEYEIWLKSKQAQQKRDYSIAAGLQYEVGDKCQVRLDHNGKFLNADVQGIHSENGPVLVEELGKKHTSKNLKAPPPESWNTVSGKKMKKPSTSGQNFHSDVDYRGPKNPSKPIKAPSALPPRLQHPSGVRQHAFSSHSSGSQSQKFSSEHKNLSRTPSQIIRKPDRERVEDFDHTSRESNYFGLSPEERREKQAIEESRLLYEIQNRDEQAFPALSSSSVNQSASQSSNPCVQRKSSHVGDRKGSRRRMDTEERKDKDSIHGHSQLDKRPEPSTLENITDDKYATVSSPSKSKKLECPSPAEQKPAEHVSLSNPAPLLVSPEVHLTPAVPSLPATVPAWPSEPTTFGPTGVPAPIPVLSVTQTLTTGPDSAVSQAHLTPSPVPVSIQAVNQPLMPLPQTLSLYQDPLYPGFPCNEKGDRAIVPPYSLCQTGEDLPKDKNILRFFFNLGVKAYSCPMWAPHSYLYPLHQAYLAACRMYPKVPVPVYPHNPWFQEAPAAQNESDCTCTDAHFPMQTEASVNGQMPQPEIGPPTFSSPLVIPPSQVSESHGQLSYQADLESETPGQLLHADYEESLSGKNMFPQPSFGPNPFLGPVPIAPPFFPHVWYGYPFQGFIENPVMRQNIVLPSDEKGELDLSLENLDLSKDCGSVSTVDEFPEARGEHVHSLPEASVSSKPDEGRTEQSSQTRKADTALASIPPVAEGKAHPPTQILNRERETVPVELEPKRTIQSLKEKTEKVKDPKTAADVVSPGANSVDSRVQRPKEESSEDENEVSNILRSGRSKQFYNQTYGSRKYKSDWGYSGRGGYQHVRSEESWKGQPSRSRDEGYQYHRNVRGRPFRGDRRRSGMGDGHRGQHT
In short: as §1

OTUD5 = molecular target: T5, OTUD5 (UniProt Q96G74)
T5 sequence (whole entry): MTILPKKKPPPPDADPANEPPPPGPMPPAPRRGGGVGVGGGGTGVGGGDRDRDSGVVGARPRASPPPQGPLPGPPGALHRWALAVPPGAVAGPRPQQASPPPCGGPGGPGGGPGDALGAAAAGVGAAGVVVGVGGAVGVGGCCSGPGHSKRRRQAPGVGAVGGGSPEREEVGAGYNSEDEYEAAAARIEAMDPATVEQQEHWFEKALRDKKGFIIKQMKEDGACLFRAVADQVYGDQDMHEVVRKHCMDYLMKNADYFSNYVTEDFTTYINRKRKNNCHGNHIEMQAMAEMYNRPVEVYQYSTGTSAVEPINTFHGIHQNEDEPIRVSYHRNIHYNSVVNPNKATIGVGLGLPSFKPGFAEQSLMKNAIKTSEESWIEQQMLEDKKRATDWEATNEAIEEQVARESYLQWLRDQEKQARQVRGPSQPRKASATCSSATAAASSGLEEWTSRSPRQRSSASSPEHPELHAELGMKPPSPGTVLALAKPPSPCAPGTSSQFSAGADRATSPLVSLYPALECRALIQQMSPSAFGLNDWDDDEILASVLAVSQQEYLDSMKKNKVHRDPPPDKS
In short: as §1

Measured: log2 ratio of Biotin-Ahx-Ub-VS probe labelling

Cc1cnc2[nH]cc(CCNC(=O)CCl)c2c1
inactive: ALG13 -0.0473 | ATXN3 -0.0726 | EIF3F -0.228 | EIF3H 0.13 | FAM105A -0.55 | OTUB1 0.0416 | OTUD4 -0.139 | OTUD5 -0.26
active: BAP1 -1
